Bioassay records as filed in PubChem.
beta cell repl: inducers of MIN6 beta-cell proliferation, primary screen, ATP luminescence, uHTS. 0.29% of 330,000 active. MIN6 cells proliferation, ATPlite luminescence, 48 h; cells starved in 0.2% serum; 100% = growth in 10% serum. proliferation, % at 10 µM. AID 2380, 2010;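 active means compounds whose signal lies at least 3.5 SD above the mean of all wells on their plate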
ABCB6 inh 2: ABCB6 transporter inhibitors, primary screen, K562-ABCB6 cells, flow cytometry, MLPCN library; K562-ABCB6 porphyrin accumulation, 1 h; active compounds read low; fluorescence ratio to DMSO, % at 10 µM; 0.19% of 360,000 active;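 active means fluorescence ratio to DMSO below 75%, the collection mean minus 3 SD; inconclusive means too few cells collected in the well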;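 further: signal is porphyrin accumulated inside mitochondria; lower ratio means ABCB6 inhibition with less porphyrin fluorescence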
Target sequence (Q9NP58 whole entry, looked up): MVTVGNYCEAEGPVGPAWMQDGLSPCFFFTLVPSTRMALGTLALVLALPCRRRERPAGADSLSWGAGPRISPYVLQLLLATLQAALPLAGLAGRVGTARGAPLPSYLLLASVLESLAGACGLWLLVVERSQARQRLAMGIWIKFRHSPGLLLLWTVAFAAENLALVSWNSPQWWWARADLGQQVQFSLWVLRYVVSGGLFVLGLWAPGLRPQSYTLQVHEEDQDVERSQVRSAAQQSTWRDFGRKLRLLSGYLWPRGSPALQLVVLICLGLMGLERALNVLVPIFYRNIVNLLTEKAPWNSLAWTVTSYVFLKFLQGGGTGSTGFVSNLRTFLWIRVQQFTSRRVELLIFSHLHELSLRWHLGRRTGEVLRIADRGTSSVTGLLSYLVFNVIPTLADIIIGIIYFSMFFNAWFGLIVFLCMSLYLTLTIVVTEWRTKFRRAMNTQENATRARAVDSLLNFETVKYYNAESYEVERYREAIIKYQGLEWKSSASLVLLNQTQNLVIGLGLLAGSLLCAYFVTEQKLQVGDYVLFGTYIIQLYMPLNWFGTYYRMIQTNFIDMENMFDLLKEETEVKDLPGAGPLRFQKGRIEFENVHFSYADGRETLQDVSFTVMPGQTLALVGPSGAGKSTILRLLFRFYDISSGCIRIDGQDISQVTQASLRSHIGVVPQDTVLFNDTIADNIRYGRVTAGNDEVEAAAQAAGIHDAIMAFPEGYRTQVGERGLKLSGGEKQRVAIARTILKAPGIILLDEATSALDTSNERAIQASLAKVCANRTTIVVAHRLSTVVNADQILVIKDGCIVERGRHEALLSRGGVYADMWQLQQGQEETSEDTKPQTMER
Myeloid diff 2: induction of myeloid progenitor differentiation, primary screen, cell-based, flow cytometry, MLPCN library. calls only at 10 µM. 1% of 360,000 active. ER-HoxA9 myeloid progenitors, lysozyme-GFP differentiation;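 active means normalized GFP-positive differentiation at or above the plate's own cutoff, the solvent-only control mean plus 3 SD; inconclusive means no clear call, values can overlap the other calls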;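 further: cells exposed to compound for four days before flow analysis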
hiPSC survival: enhancers of single-cell hiPSC survival, primary screen, ATPlite luminescence | 100% = ROCK inhibitor wells, 0% = DMSO | survival enhancement, % at 20 µM | 0.044% of 360,000 active | AID 602274, 2012; in the data active means survival enhancement above about 18%;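 further: cells exposed to compounds for 16 hours before the ATP read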
H9c2 protect: cardioprotection against H2O2-induced cell death, primary screen, uHTS, H9c2 cells, ATPLite luminescence | 0.63% of 360,000 active | H9c2 cardiomyocytes, H2O2 injury protection, 2 h | protection from H2O2 cell death, % at 20 µM;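 active means compounds giving at least 50% protection of heart cells from peroxide-induced death in the single-dose screen, raw or plate-pattern-corrected value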
Numbers stand for hits; - = inactive; ? = inconclusive; . = not tested or not shown; + = active, no number. In the library only some 2.2% were active in any assay of this set; here they are far more common.

SMILES	beta cell repl	ABCB6 inh 2	Myeloid diff 2	hiPSC survival	H9c2 protect
O=C(CSc1nnnn1-c1ccccc1)NCC1(N2CCCCC2)CCCCC1	-	-	-	-	-
CCOc1ccccc1CNC(=O)C1CCCN(c2ncnc3c2nc2n3CCCCC2)C1 (configuration not stated)	-	-	-	-	-
COc1ccccc1OCc1ccc(C(=O)NN)o1	-	-	+	-	-
CCCNC(=O)c1ccc2c(=O)c(O)c(-c3ccc(Cl)c([N+](=O)[O-])c3)[nH]c2c1	-	-	-	-	68
COc1ccc(-c2cc(C(=O)N(C)Cc3nc4ccccc4c(=O)[nH]3)c3ccccc3n2)cc1OC	-	-	-	-	66.2
N#CC(C#N)=c1ccc2c(c1)N1C3=C(CCCC3)CC3CCCCC31N=2 (configuration not stated)	-	-	+	-	-
CC(CNC(=O)c1ccc(OC2CCN(Cc3ccccn3)CC2)cc1)Oc1cccnc1 (configuration not stated)	-	-	-	-	-
CCCc1cc2c(cc1NC(=O)c1ccc(Br)cc1)OCO2	-	-	-	-	56
COc1ccc(-c2noc(CN(C)S(=O)(=O)c3ccccc3)n2)cc1OC	-	-	-	-	55
COc1ccc(CS(=O)(=O)/C(Cl)=C(/Cl)C(=O)Nc2ccc(OC)nc2)cc1	-	-	?	37.3	-
COc1ccc(S(=O)(=O)c2c(O)c3ccc(C(=O)Nc4ccccc4Cl)cc3[nH]c2=O)cc1	-	-	-	-	-
COc1cccc(CN2CC(O)=C(c3nc(-c4ccc(Cl)cc4)cs3)C2=N)c1	-	-	-	-	-
CC/C(O)=C1\C(=O)CC(c2ccccc2)CC1=NCCc1c(C)[nH]c2ccc(C)cc12 (configuration not stated)	-	-	+	-	-
Cc1ccc2nc3c(cc(C(N)=S)c(=N)n3CCCOC(C)C)c(=O)n2c1	-	-	+	-	-
CCN(CC)c1ccc(/C=C2/SC(=O)N(C(C)C)C2=O)o1	.	-	+	-	-
CCOc1ccc(N=C2NC(=O)S/C2=C\c2ccc(N(C)C)cc2)cc1	-	-	+	-	-
CC(C)N1CC(C(=O)Nc2ccc(F)c(Cl)c2)CC1=O (configuration not stated)	-	-	-	-	-
COc1ccc(CN2CCCN(S(=O)(=O)c3ccc(Br)cc3)CC2)cc1	-	-	-	-	-
O=C1c2ccccc2C(=O)N1OCCCN1C(=O)c2ccccc2S1(=O)=O	.	31	?	-	-
Cc1cc(C)c2ccc(Cl)cc2n1	-	-	-	-	-
O=C(NCCc1nc2ccccc2[nH]1)c1ccc(Cl)c([N+](=O)[O-])c1	-	-	-	-	-
CCOC(=O)C1=C(C)N=c2s/c(=C\c3ccc(OC(C)=O)c(OCC)c3)c(=O)n2C1/C=C/c1ccccc1 (configuration not stated)	-	-	-	-	-
CCCCCN(C(=O)CCC(=O)OCC(=O)N1CCCCC1)c1c(N)n(CCCC)c(=O)[nH]c1=O	-	-	-	-	-
O=C(NCc1ccccc1Cl)C1CCCN(c2ncnc3c2nc2n3CCCCC2)C1 (configuration not stated)	-	-	+	-	-
N#C/C(=C/c1ccc(N2CCCCC2)o1)C(=O)Nc1ccc2ccccc2c1	.	-	-	-	-
SMILES	beta cell repl	ABCB6 inh 2	Myeloid diff 2	hiPSC survival	H9c2 protect
Cc1cccc(C(C)C)c1NC(=O)CSc1nncn1C	-	-	-	-	-
CC(C)Cn1c(SC(C)C(=O)Nc2ccc3c(c2)OCCO3)nc2ccccc2c1=O (configuration not stated)	.	-	-	-	-
COc1ccc(CCNC(=O)CNS(=O)(=O)c2ccc(N(C)C)c([N+](=O)[O-])c2)cc1OC	-	-	-	-	-
CC1CC(C)C[N+](=C2C=C(N3CCCC3)CC(C)(C)C2)C1 (configuration not stated)	.	-	+	-	-
CC(=O)Cc1cc(O)c2ccccc2c1OC(=O)c1ccc(Br)cc1	-	-	+	-	-
C/C(=N\NC(=O)COc1ccccc1-c1ccccc1)c1ccc(O)cc1O	-	-	-	-	54
CC(=NNC(=S)N1CCC1)c1ccccn1	.	-	.	-	-
Cc1ccc(-c2nn3c(C)nnc3c3ccccc23)cc1S(=O)(=O)NCCO	-	-	-	-	-
Cc1ccc(C)c(NC(=O)CCC(=O)N/N=C/c2cc([N+](=O)[O-])ccc2O)c1	-	-	-	-	64
CCN1C(=O)[C@H]2[C@@H](c3ccc(-c4cccc(Cl)c4)c(OC)c3)N[C@@](C)(C(=O)OC)[C@H]2C1=O	-	-	-	-	-
CC1(C)Cc2nc(-c3ccccc3)nc(NNC(=O)c3ccco3)c2CO1	-	-	-	-	-
Cc1ccc(Cl)cc1NC(=O)CC1NC2CCCCC2NC1=O (configuration not stated)	-	-	+	-	-
CN1CCc2nc(SCC(=O)Nc3cccc(F)c3)c(C#N)c(-c3cccs3)c2C1	-	-	-	-	-
O=C(CC(Nc1ccccc1)C(=O)O)c1ccccc1 (configuration not stated)	-	-	-	-	-
COc1ccc(NC(=O)CCCNC(=O)Cn2cnc3sc(C)c(C)c3c2=O)cc1OC	-	-	-	-	-
O=C(N/N=C/c1cccnc1)c1cccc(S(=O)(=O)Nc2cccc(Cl)c2)c1	-	-	-	-	-
Cc1ccc(S(=O)(=O)CCC(=O)O)cc1C	-	-	+	-	-
CCn1c(SCC(=O)Nc2ccccc2N2CCCCC2)nc2c1c(=O)n(C)c(=O)n2C	-	-	-	-	61.7
COc1ccc(C(C(=O)NC2CCCCC2)N(Cc2cccs2)C(=O)Cc2c[nH]c3ccccc23)cc1OC (configuration not stated)	-	-	-	-	52
O=C(O)c1ccc(COc2ccc3c4c(c(=O)oc3c2)CCC4)o1	-	-	-	-	-
COc1ccc(Cl)cc1NC(=O)CN(C)C(=O)CCc1nc2ccccc2c(=O)[nH]1	-	-	-	-	73.2
Cc1cccc(CN2CCN(CCCc3ccccc3)CC2)c1	-	.	.	.	.
CCN=C1S/C(=C\c2ccc(OC)c(OCC)c2)C(=O)N1CC	-	.	.	.	.
N#C/C(=C/c1ccc(-c2ccccc2)o1)c1nc(-c2cccs2)cs1	.	-	+	-	-
COc1ccc(-c2cn3cccnc3n2)cc1NC(=O)c1ccc(Br)o1	-	-	-	-	58
